In the supplement of paper PMC6555819:

What follows are sequences tested on VDR:RXRa (NR concentration 270 nM, RXRa partner concentration 90 nM) (assay: PBM binding z-score (relative to random genomic background probes); higher = stronger binding; sequences stand for … in GC…GCGATTGACAGCGTAGAATGAAGG).
Protocol: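 Protein-binding microarray (Agilent 4x180K custom design, double-stranded 60-nt probes: 5' GC cap, 34-nt variable region, 24-nt constant primer region; full probe sequence given). Purified or IVT nuclear receptor:RXRα heterodimers (3:1 NR:RXRα, mostly 270:90 nM) or homodimers were incubated for 1 h in PBS with 2% milk and no ligand, then detected with Alexa488 antibodies. Fluorescence from o1-orientation probes (~5 replicates averaged) was converted to z-scores against 500 random hg19 background probes. Variable regions are seed direct-repeat (DR0–DR5) sites, all their single-nucleotide variants and half-site ablations.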
ATCTCTAGGTATCCAAGTTCAGTGAATGCCGAAC was tested, and the PBM binding z-score was 2.38. CGAACTAGGTCATTGAGAGGACAGTGAATAGTAA gave a PBM binding z-score of 2.92. CGAACTTGGTCATTGACAGGACAGTGAATAGTAA showed a PBM binding z-score of 0.0642. CGAACTAGGTCAGAACAGGACAGTGCAGGATGAT showed a PBM binding z-score of 0.787. For AGTCAAAATTCATCTAGGTAACGTAAGATATGCT, the PBM binding z-score was -0.0109. In the case of CCTTACGGGGCACGAGGTTATAGCACGACGAGCG, the PBM binding z-score is reported as 0.986. Work on TCGAGTAAGTTAGGGGCATTCAGAATGGCGTCGA yielded a PBM binding z-score of 0.425. With GGAACGAGGGCAGGTTGATAGCAGAGTTTGATGG the PBM binding z-score was 0.111. GGAACGAGGGCAAATTGATAGCAGAGTTTGATGG showed a PBM binding z-score of 0.922. For AGAATGAGGATAAGATCAGGGAAACAGAATACAT, the PBM binding z-score was -0.0497. In the case of ATCTCTAGGTAAAGTTCAGTAAAAGATCGATAGA, the PBM binding z-score is reported as 1.65. ATCTCTAGGTAATAAGTTCAGTGAAAGAGAGGAC was tested, and the PBM binding z-score was 1.9. Work on AATCAAAGTTCAGGACGAGGTAACGTAAAGCACG yielded a PBM binding z-score of 3. TGAATGAGGTTATAATATCAGGGAACGTTGCAAA showed a PBM binding z-score of 1.35. With CGAACTAGGTCATCCGGGACAGTGAATACATTGA the PBM binding z-score was 4.04. Sequence TCTTGTAGATCAACAGGAGGTTAAGAGAGATCGA has a PBM binding z-score of 0.733. Work on CCGACTGTGGCAGAAAGGTTACCATACCATCCGG yielded a PBM binding z-score of 0.378. Work on CCTACTGGGCCATTCAAAGGTCATTGATCATATG yielded a PBM binding z-score of 3.96. In the case of TCTTGTAGATCAAGCGGGTTAAGAAAGCCTGAGT, the PBM binding z-score is reported as 0.54. With CCTGCTCGGTCATGGTCAGCTAATCTACAGTATG the PBM binding z-score was -0.315. ATATGTAGGTTACATCCGGGTCATTTAGGCTATG showed a PBM binding z-score of 3.9. For CCTACTTGGCCAAAGGTCATTGATTCCAATGCTC, the PBM binding z-score was 4.62. In the case of ACAGAAAGGTGATGAAGGTAACTCAGGCTATCAT, the PBM binding z-score is reported as 1.2. Work on CAAACTAGGTCACAGAGCTCAAAGTCCGTGCGTA yielded a PBM binding z-score of 3.09. Work on CTCGAAAGGTCGGTTGAGCTGAGTATACGGATAA yielded a PBM binding z-score of 0.528. Sequence TCTGCTAGGTCAACGATGGTCATCTAATCTGCTA has a PBM binding z-score of 2.16. GCTGCTAGGTCAGGTTGGTCAGCCAACGGGTACG was tested, and the PBM binding z-score was 0.447. ATCGAAAGGTCGAAGGTGAGTATTCCCACCCGAA showed a PBM binding z-score of 2.58. With GCTGCTAGGTCAGGTTGGTCAGTTAACGGGTACG the PBM binding z-score was 1.02. Work on CCTATTAGTTGCCCATAAGGGCAACCGAAGCTCG yielded a PBM binding z-score of 0.653. CGTCCAAGGTAATAGGAGGTCAGTGAAGACAGAT gave a PBM binding z-score of 2.56. For TGTCAAAGTTCAAAGGTAACGTATGTATCCACAC, the PBM binding z-score was 5.14. ATCTTTAGGTAACCAAGTTCAGTGAATGCCGAAC was tested, and the PBM binding z-score was 4.36. For TATACAGGGTCCAAGGCCAGAGTACGAATGTCGA, the PBM binding z-score was 0.821. With TATACAGGGGCAAAGGCCAGAGTACGAATGTCGA the PBM binding z-score was 1.03. In the case of CAGCCTAGGTCAGAGCCAGTATAGGAGGAACGTT, the PBM binding z-score is reported as 0.207. In the case of TTACCAAGGTGAAGGGCGTTGATCCCTCTGTAGA, the PBM binding z-score is reported as 0.253. For AGAACGAGGGCAATGAGTTGGTAGCACGGGTGGC, the PBM binding z-score was 4.09. In the case of TCATATAGGTAAATGCTCGGTGAAAGTCCGATCT, the PBM binding z-score is reported as 1.01. For CTCGAAAGGTCGGTTGAGGTGAATATACGGATAA, the PBM binding z-score was 2.79.
